# Laboratory results as given in PMC5700166.
# Changes are numbered by the printed parent chain.
# Columns and labels:
# Assay in all cases: protein-binding microarray (PBM); PBM: ~300 nM protein, 6 mM HEPES pH 7.8, 80 mM KCl, 0.5 mM EDTA, 0.5 mM EGTA, 6% glycerol, 35 ng/ul poly-dIdC, 1% milk, 1 h, room temperature; Ap Aiptasia and Nv Nematostella (sea anemones) / Co Capsaspora / Aq Amphimedon (sponge) / Dm Drosophila / Hu human; RHD is the Rel homology domain; high values mean tight binding
# Conditions in all cases: dsDNA, one strand shown
# GST-Ap-NF-kB RHD = molecular target: T1, GST-Ap-NF-kB RHD (Exaiptasia pallida (Aiptasia), UniProt A0A913YAJ5 2-422)
# T1 sequence: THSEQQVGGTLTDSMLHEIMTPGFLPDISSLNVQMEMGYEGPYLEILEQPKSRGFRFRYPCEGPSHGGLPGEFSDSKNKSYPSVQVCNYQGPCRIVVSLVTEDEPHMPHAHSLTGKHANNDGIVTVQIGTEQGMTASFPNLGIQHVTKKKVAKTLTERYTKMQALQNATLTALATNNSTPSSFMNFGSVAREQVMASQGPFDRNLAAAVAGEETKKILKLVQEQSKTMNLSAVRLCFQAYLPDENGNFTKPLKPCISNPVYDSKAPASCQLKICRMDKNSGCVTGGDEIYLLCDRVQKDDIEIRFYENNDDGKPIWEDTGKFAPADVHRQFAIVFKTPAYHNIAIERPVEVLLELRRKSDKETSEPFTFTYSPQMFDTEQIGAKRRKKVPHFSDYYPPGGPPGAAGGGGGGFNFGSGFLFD
# [1] = molecular target: T2, GST-Nv-NF-kB (Cys allele) (Nematostella vectensis, UniProt E5G601 2-411)
# T2 sequence: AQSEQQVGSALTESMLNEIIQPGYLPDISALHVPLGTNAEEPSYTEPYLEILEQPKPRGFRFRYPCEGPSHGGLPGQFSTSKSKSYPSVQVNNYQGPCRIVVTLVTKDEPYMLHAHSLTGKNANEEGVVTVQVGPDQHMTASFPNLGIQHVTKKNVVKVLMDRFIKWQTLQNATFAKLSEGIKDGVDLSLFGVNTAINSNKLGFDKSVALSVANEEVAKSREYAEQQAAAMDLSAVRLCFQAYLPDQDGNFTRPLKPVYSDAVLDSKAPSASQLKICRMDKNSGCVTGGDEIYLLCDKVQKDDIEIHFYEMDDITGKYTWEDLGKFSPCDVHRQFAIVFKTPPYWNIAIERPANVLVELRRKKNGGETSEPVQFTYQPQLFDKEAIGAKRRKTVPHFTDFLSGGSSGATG
# [2] = molecular target: T3, GST-Nv-NF-kB (Ser allele) (Nematostella vectensis, UniProt A7UNT2 2-411)
# T3 sequence: T2 sequence with Q21R, C66S, S207N, E215Q, V217A, E225K, A268E, D399E
# GST-Co-NF-kB = molecular target: T4, GST-Co-NF-kB (Capsaspora owczarzaki, UniProt F1ARL5 200-546)
# T4 sequence: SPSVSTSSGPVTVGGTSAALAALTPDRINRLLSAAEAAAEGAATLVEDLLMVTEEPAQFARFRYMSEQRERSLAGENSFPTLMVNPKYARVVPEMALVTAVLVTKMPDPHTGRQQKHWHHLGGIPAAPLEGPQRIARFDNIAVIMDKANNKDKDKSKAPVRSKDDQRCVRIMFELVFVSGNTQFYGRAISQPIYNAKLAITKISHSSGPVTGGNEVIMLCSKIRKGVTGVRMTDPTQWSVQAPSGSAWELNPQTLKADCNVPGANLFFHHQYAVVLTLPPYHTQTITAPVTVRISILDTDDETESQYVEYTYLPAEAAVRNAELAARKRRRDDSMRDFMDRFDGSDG
# GST-Dm-Relish = molecular target: T5, GST-Dm-Relish (Drosophila melanogaster, UniProt Q94527 99-473)
# T5 sequence: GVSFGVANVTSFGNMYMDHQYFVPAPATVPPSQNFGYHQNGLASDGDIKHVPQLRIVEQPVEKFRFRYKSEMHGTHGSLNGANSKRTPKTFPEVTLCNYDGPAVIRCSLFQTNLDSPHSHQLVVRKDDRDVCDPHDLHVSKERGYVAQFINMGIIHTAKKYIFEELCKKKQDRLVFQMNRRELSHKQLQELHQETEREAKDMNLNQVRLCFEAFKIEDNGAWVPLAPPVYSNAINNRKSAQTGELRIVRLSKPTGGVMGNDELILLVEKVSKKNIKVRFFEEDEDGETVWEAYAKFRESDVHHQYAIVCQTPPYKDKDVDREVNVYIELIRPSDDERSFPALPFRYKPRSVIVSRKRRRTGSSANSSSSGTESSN
# GST-Aq-NF-kB = molecular target: T6, GST-Aq-NF-kB (Amphimedon queenslandica, UniProt A9Y5G7 2-389)
# T6 sequence: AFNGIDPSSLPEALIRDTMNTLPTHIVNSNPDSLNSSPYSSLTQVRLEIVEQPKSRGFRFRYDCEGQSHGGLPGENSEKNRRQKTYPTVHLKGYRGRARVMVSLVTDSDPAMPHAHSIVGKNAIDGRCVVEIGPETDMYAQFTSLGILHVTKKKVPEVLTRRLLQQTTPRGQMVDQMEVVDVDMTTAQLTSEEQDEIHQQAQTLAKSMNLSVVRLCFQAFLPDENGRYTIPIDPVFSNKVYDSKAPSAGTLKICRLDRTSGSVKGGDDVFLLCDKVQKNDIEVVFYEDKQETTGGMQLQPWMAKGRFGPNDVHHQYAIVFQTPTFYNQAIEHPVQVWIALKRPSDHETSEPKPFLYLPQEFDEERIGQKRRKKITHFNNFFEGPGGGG
# GST-Hu-p50 = GST-Hu-p50 (Homo sapiens, UniProt P19838 7-356)
# Sequence of GST-Hu-p50 (P19838 7-356): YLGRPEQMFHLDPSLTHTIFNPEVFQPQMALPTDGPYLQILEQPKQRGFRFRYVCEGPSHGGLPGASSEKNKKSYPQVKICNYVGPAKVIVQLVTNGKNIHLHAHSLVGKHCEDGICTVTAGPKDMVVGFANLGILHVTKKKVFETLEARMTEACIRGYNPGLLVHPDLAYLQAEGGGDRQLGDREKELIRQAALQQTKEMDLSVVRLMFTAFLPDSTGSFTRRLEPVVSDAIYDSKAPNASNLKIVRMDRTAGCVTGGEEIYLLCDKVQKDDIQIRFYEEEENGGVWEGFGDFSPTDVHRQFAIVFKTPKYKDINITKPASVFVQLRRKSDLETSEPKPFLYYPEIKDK
Sequence,binding signal (GST-Ap-NF-kB RHD) [z-score],binding signal [1] [z-score],binding signal [2] [z-score],binding signal (GST-Co-NF-kB) [z-score],binding signal (GST-Dm-Relish) [z-score],binding signal (GST-Aq-NF-kB) [z-score],binding signal (GST-Hu-p50) [z-score]
CCGATTAACATCAGGGCTTCCCCTGATGTTAATCGGGTCTTGATTCGCTTGACGCTGCTG,9.17,10.8,8.58,4.03,10.4,9.48,6.74
CCGATTAACATCAGAGACCCCCCTGATGTTAATCGGGTCTTGATTCGCTTGACGCTGCTG,4.3,3.27,2.81,2.4,5.26,3.97,3.87
CCGATTAACATCAGGGGGGTATATGATGTTAATCGGGTCTTGATTCGCTTGACGCTGCTG,5.34,2.99,4.19,5.73,3.95,4.1,3.59
CCGATTAACATCAGGGGAAGTTATGATGTTAATCGGGTCTTGATTCGCTTGACGCTGCTG,7.14,9.1,9.37,7.7,7.34,7.08,6.64
CCGATTAACATCAAAAAATCCCATGATGTTAATCGGGTCTTGATTCGCTTGACGCTGCTG,4.84,5.22,4.17,2.05,8.41,5.43,4.75
CCGATTAACATCAGGGGATTTTATGATGTTAATCGGGTCTTGATTCGCTTGACGCTGCTG,10.4,11.7,12.7,4.81,9.55,8.66,8.09
CCGATTAACATCACCCTTTTCCCTGATGTTAATCGGGTCTTGATTCGCTTGACGCTGCTG,2.88,3.25,5.61,4.6,1.52,2.91,2.59
CCGATTAACATCAGGGGATGCACTGATGTTAATCGGGTCTTGATTCGCTTGACGCTGCTG,4.3,4.83,6.02,2.97,9.57,5.85,4.77
CCGATTAACATCAAGGGAAATCCTGATGTTAATCGGGTCTTGATTCGCTTGACGCTGCTG,5.35,7.47,6.52,3.33,6.05,6.57,4.65
CCGATTAACATCAGGAAGTACCCTGATGTTAATCGGGTCTTGATTCGCTTGACGCTGCTG,3.65,3.73,3.95,,6.69,6.15,3.47
CCGATTAACATCAGGGACTTCACTGATGTTAATCGGGTCTTGATTCGCTTGACGCTGCTG,3.82,4.27,4.08,,7.9,5.14,4.12
CCGATTAACATCAGCAACCCCCCTGATGTTAATCGGGTCTTGATTCGCTTGACGCTGCTG,5.04,3.58,3.86,2.82,6.14,4.16,4.83
CCGATTAACATCAGGGAGTCACCTGATGTTAATCGGGTCTTGATTCGCTTGACGCTGCTG,3.25,1.16,1.39,,8.86,3.63,1.96
CCGATTAACATCAGGGTACTACCTGATGTTAATCGGGTCTTGATTCGCTTGACGCTGCTG,2.34,1.63,2.2,,1.62,4.13,1.43
CCGATTAACATCAGGAGAGCCCCTGATGTTAATCGGGTCTTGATTCGCTTGACGCTGCTG,3.65,3.73,1.67,,2.24,6.28,3.2
CCGATTAACATCAAATTACCCCCTGATGTTAATCGGGTCTTGATTCGCTTGACGCTGCTG,6.8,5.57,6.77,8.18,4.33,5.57,5.08
CCGATTAACATCAAGGAACTCCCTGATGTTAATCGGGTCTTGATTCGCTTGACGCTGCTG,3.98,3.82,2.62,1.49,5.06,5.06,3.54
CCGATTAACATCAGGATAGTCCCTGATGTTAATCGGGTCTTGATTCGCTTGACGCTGCTG,5.8,5.23,4.11,,2.84,6.61,4.05
CCGATTAACATCAGGGTTCCCCATGATGTTAATCGGGTCTTGATTCGCTTGACGCTGCTG,6.72,5.05,5.17,5.37,7.85,4.21,3.83
CCGATTAACATCAGGAAACCACCTGATGTTAATCGGGTCTTGATTCGCTTGACGCTGCTG,4.41,4.04,3.92,,7.57,6.62,6.09
